# The supplement of paper PMC10849652
# The full data set covers some 7,900 targets. This sample favours those with a hit. About 0.6% of all pairs of compound and target were hits. A number with no mark means an inactive call.
# Experiments:
# Test in all cases: log2 fold change, soluble protein after heating vs DMSO (PISA); higher = thermal stabilisation; K562 cells, 10 uM, 30 min; active = over 0.2 and 3.5 SD of the protein, either way, in both replicates (recomputed)
# [1] = compound: CC[C@@H]1C(=O)N(C)c2cnc(Nc3ccc(C(=O)NC4CCN(C)CC4)cc3OC)nc2N1C1CCCC1
# Summary of the method: (§1)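 Thermal stability values are relative to control samples and come from duplicates. They are expressed as log2 fold changes. For measurement, K562 cells (2×10^6 cells/mL) received 10 μM compound for 30 min, and aliquots were heated for 3 min over 48°C-58°C, pooled, and extracted at 4°C in PBS with 0.5% NP-40. Soluble protein, the supernatant after 21,000xg for 90 min, was quantified by TMTpro 16plex LC-MS/MS with equalised channel sums.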
# [2] = compound: CC[C@@H]1C(=O)N(C)c2cnc(Nc3ccc(C(=O)N[C@H]4CC[C@H](N5CCN(CC6CC6)CC5)CC4)cc3OC)nc2N1C(C)C [volasertib]
# Summary of the method: as §1
# [3] = compound: CC[C@H](C)N1C=C(C2=C(C=C(C=C21)C3=CN=C(C=C3)N4CCNCC4)C(=O)NCC5=C(C=C(NC5=O)C)C)C
# Summary of the method: as §1
# [4] = compound: CC[C@H](C)[C@@H](C(=O)N[C@@H]([C@@H](C)O)C(=O)N[C@@H](CC(C)C)C(=O)[C@]1(CO1)C)NC(=O)[C@H]([C@@H](C)CC)N(C)C(=O)C [epoxomicin]
# Summary of the method: as §1
# [5] = compound: CCn1c(C(=O)N(C2CC2)C2CC2)cc2c3c(ncn3C)c(Nc3cc(C)n(C)n3)nc21
# Summary of the method: as §1
# [6] = compound: CCn1cc(-c2ccnc3[nH]c(-c4cccc(CN(C)C)c4)cc23)c(-c2ccc(NC(=O)N(C)C)cc2)n1
# Summary of the method: as §1
# [7] = compound: CN(C)CC(=O)Nc1ccc2[nH]c(=O)c3ccccc3c2c1
# Summary of the method: as §1
# [8] = compound: CN(CCOC1=CC=C(C=C1)C[C@H]2C(=O)NC(=O)S2)C3=CC=CC=N3 (racemic) [rosiglitazone]
# Summary of the method: as §1
# [9] = compound: CN1C2=C(C3=C1C(=O)N(N=C3)CC4=CC(=CC=C4)N)SC(=C2)S(=O)C
# Summary of the method: as §1
# [10] = compound: CN1CCC(CNc2ccc3ncc(-c4cccc(OC(F)(F)F)c4)n3n2)CC1
# Summary of the method: as §1
# [11] = compound: CN1CCN(CCOc2cc(OC3CCOCC3)c3c(Nc4c(Cl)ccc5c4OCO5)ncnc3c2)CC1 [saracatinib]
# Summary of the method: as §1
# [12] = compound: CN1CCN(c2nc(C3=C(c4c[nH]c5ccccc45)C(=O)NC3=O)c3ccccc3n2)CC1 [sotrastaurin]
# Summary of the method: as §1
# [13] = compound: CN1CC[C@H](c2c(O)cc(O)c3c(=O)cc(-c4ccccc4Cl)oc23)[C@H](O)C1 [alvocidib]
# Summary of the method: as §1
# [14] = compound: CN1CCc2c(c3ccccc3n2Cc2ccc(C(=O)NO)cc2)C1 [Tubastatin A]
# Summary of the method: as §1
# [15] = compound: CNC(=O)C1=CC=CC=C1NC2=NC(=NC=C2Cl)NC3=C(C=C(C=C3)N4CCOCC4)OC
# Summary of the method: as §1
# [16] = compound: CNC(=O)c1ccc(Nc2ncc(C(F)(F)F)c(NCc3nccnc3N(C)S(C)(=O)=O)n2)cc1 [defactinib]
# Summary of the method: as §1
# [17] = compound: CNCc1ccc(-c2[nH]c3cc(F)cc4c3c2CCNC4=O)cc1 [rucaparib]
# Summary of the method: as §1
# [18] = compound: CNc1nc(-c2ccc3c(N)n[nH]c3c2)cc(N2C[C@@H](C(=O)NC3CCCCC3)CC[C@H]2C)n1
# Summary of the method: as §1
# [19] = compound: COC(=O)N[C@@H](C)CNc1nccc(-c2cn(C(C)C)nc2-c2cc(Cl)cc(NS(C)(=O)=O)c2F)n1 [encorafenib]
# Summary of the method: as §1
# [20] = compound: COC(=O)[C@H](CCSC)NC(=O)C1=C(C=C(C=C1)NC[C@H](CS)N)C2=CC=CC=C2
# Summary of the method: as §1
# UniProt P27816, sequence (P27816 whole entry, looked up): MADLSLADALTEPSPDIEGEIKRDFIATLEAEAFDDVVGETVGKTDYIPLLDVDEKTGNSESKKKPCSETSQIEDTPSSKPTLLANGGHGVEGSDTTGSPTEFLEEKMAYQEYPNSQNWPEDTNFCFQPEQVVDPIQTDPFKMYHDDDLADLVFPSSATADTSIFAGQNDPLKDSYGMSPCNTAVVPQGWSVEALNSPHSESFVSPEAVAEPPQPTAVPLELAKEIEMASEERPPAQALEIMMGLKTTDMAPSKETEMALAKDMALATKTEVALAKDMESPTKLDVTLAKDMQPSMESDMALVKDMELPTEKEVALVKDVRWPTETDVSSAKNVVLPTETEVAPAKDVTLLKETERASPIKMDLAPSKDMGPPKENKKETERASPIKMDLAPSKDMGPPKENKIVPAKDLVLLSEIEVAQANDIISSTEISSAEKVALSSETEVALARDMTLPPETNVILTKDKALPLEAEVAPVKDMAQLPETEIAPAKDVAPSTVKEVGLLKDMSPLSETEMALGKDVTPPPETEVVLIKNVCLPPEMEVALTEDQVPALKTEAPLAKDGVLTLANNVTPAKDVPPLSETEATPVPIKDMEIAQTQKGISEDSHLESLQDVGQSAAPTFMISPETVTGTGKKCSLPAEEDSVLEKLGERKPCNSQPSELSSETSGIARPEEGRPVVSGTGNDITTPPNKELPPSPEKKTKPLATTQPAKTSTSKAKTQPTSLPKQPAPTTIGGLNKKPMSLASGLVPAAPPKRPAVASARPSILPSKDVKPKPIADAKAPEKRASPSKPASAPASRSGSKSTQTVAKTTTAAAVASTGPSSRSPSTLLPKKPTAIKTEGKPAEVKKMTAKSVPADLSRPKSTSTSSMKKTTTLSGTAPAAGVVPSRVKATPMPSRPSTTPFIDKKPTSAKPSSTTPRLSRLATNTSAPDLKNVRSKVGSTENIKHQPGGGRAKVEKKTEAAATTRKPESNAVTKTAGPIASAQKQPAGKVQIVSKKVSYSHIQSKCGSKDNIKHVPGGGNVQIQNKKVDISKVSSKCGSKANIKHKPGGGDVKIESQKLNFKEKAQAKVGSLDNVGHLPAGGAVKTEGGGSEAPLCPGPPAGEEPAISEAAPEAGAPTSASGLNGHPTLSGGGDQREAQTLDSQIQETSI
# UniProt Q9Y383, sequence (Q9Y383 whole entry, looked up): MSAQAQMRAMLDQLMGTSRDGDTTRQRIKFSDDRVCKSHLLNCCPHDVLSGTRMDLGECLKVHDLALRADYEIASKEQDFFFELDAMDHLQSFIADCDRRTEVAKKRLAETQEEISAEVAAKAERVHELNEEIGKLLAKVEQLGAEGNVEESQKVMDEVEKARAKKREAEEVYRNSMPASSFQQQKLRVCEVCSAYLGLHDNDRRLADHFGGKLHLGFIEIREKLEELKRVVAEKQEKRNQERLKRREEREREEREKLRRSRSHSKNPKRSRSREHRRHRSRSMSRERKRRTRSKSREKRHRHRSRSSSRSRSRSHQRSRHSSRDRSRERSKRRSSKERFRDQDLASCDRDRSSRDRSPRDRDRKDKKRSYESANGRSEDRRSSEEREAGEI
# UniProt Q9H6V9, sequence (Q9H6V9 whole entry, looked up): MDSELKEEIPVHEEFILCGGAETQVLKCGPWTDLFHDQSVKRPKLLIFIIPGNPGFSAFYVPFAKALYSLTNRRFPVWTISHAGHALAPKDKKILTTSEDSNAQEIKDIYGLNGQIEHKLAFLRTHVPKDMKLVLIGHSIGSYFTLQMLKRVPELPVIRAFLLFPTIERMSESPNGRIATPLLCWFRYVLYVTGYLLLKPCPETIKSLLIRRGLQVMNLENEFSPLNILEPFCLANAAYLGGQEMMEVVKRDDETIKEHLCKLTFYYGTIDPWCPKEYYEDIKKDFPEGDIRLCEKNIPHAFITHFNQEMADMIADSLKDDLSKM
# UniProt Q96AQ8, sequence (Q96AQ8 whole entry, looked up): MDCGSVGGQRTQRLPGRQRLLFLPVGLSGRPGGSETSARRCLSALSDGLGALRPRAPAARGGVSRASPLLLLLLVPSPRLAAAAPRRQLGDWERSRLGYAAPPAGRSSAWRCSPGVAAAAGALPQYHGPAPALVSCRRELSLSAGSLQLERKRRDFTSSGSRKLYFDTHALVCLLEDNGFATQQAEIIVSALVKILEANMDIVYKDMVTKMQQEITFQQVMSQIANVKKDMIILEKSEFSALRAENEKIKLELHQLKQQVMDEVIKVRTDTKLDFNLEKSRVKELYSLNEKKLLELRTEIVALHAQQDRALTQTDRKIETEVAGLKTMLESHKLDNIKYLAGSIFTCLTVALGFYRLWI
# UniProt Q8IVT5, sequence (Q8IVT5 whole entry, looked up): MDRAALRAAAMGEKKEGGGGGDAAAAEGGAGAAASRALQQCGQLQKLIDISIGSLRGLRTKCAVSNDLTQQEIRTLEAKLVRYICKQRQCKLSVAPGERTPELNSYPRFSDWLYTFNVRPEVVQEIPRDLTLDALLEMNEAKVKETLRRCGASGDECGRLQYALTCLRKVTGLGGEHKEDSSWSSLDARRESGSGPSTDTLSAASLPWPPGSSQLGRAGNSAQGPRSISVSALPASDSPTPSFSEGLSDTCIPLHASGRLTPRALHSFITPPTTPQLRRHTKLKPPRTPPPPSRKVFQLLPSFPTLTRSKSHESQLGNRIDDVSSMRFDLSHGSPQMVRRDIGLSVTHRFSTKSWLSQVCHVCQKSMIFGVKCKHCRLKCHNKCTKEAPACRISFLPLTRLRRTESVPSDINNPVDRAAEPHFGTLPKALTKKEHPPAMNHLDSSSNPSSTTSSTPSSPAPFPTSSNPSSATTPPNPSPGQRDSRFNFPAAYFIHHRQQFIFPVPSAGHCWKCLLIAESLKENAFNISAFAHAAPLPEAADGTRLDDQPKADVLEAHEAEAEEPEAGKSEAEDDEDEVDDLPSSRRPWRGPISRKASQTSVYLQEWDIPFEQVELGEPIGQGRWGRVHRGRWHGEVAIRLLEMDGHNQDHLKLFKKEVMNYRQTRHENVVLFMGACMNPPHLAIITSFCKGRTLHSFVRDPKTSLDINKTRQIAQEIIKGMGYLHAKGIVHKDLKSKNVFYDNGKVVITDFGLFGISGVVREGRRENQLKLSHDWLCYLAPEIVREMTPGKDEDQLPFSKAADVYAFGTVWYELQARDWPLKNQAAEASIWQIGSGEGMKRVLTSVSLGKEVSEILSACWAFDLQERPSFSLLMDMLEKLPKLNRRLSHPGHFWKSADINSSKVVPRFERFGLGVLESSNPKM
# UniProt O95819, sequence (O95819 whole entry, looked up): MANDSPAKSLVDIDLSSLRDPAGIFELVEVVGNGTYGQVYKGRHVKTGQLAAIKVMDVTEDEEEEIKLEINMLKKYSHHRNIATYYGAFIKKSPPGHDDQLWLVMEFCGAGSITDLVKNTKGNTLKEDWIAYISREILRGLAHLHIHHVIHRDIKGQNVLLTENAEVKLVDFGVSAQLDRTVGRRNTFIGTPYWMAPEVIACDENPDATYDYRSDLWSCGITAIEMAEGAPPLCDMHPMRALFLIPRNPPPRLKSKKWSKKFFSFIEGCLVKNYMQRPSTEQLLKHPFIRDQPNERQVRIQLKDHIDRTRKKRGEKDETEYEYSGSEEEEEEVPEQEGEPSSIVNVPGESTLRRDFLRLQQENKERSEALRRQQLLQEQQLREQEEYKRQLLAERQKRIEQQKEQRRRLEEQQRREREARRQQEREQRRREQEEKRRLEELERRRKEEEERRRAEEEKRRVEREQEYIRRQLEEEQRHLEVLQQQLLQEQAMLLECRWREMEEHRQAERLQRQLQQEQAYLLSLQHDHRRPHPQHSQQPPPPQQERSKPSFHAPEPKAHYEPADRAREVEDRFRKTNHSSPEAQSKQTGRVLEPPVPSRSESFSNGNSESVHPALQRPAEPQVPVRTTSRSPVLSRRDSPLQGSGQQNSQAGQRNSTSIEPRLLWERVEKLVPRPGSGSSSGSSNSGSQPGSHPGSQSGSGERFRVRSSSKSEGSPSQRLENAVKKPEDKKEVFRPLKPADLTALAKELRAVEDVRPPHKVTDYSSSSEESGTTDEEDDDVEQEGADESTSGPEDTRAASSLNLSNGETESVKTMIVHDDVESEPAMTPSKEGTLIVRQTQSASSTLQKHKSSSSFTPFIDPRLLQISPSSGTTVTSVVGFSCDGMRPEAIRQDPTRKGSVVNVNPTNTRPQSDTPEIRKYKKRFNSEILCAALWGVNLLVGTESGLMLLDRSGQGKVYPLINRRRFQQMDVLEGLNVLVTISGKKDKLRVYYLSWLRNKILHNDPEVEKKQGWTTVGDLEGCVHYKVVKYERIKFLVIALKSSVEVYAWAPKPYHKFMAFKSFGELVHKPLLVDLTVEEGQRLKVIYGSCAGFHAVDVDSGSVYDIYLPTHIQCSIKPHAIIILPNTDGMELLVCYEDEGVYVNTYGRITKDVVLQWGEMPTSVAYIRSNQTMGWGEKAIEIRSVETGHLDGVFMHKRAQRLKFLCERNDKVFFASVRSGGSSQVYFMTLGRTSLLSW
# UniProt Q8WV07, sequence (Q8WV07 whole entry, looked up): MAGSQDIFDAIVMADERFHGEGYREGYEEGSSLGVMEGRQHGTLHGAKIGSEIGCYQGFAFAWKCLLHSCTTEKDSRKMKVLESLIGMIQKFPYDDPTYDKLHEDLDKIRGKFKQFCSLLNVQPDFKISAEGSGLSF
# UniProt O95568, sequence (O95568 whole entry, looked up): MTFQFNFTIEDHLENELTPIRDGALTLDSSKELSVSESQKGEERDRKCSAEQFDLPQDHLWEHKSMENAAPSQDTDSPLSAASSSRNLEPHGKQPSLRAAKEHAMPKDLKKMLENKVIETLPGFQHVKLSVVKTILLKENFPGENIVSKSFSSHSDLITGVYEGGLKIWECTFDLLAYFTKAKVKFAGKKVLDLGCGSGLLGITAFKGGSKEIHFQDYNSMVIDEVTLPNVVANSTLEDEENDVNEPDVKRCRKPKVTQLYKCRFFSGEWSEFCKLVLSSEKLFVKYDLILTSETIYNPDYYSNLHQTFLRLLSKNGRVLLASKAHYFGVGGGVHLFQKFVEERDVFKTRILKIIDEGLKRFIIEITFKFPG
Target,log2 fold change [1],log2 fold change [2],log2 fold change [3],log2 fold change [4],log2 fold change [5],log2 fold change [6],log2 fold change [7],log2 fold change [8],log2 fold change [9],log2 fold change [10],log2 fold change [11],log2 fold change [12],log2 fold change [13],log2 fold change [14],log2 fold change [15],log2 fold change [16],log2 fold change [17],log2 fold change [18],log2 fold change [19],log2 fold change [20]
KIFBP (UniProt Q96EK5),-0.007,-0.333 (active),0.11,-0.035,-0.036,0.017,0.038,0.11,0.095,-0.046,-0.039,0.029,-0.021,-0.01,0.02,-0.092,0.045,-0.019,0.049,-0.134
MAP4 (UniProt P27816),0.011,0.049,-0.041,-0.003,0.018,-0.002,-0.03,-0.021,-0.004,0.037,0.017,0.019,0.042,-0.029,-0.014,0.016,0.009,-0.029,-0.001,0.031
LUC7L2 (UniProt Q9Y383),-0.171,-0.345 (active),0.044,-0.017,0.003,-0.003,-0.001,0.011,-0.025,-0.073,0.022,-0.01,-0.246,0.007,-0.304 (active),-0.267 (active),-0.077,-0.047,0.065,0.03
IRF2BPL (UniProt Q9H1B7),0.01,-0.043,-0.012,0.108,-0.042,-0.023,0.036,0.067,-0.068,-0.018,0.003,-0.044,-0.079,0.053,0.032,-0.038,0.015,-0.045,-0.06,-0.027
LYN (UniProt P07948),-0.016,-0.023,0.033,0.039,0.037,-0.095,-0.024,-0.009,0.144,-0.03,-0.198,-0.08,0,0.026,-0.287,-0.174,0.13,-0.022,0.009,0.038
LARP1 (UniProt Q6PKG0),0.098,0.071,0.047,-0.034,0.061,0.016,-0.054,0.014,0.131,0.025,-0.023,-0.029,0.12,0.059,0.05,0.089,0.11,0.004,0.039,0.01
KSR1 (UniProt Q8IVT5),-0.11,-0.182,0.179,0.047,0.002,0.178,0.009,0.058,-0.05,-0.878 (active),-0.229,-0.149,-0.135,0.054,-0.061,-0.073,-0.044,0.038,0.081,0.012
MCUR1 (UniProt Q96AQ8),0.022,0.137,0.006,0.009,-0.027,-0.041,-0.038,0.025,-0.042,-0.115,-0.002,0.053,-0.035,0.014,0.014,-0.047,-0.038,0.014,-0.009,-0.028
MAP4K4 isoform 3 (UniProt O95819),-0.082,-0.316 (active),0.011,0.047,0.017,-0.184,0.012,0.058,0.001,-0.299 (active),-0.054,–,–,-0.002,-0.051,-0.067,-0.004,-0.037,0.026,0.018
LDAH isoform 2 (UniProt Q9H6V9),-0.062,-0.374 (active),0.007,-0.052,-0.011,-0.148,0.049,-0.031,-0.137,-0.688 (active),0.092,0.035,-0.139,-0.03,-0.001,-0.09,-0.004,-0.043,0.04,-0.063
METTL18 (UniProt O95568),0.02,-0.159,0.032,-0.058,0.08,0,0.006,0.062,0.005,0.015,0.024,0.066,-0.056,-0.037,-0.042,-0.021,-0.041,-0.031,0.108,-0.176
LPCAT3 (UniProt Q6P1A2),0.146,-0.026,-0.008,-0.005,0.062,-0.063,0.087,-0.042,-0.093,-0.202,-0.048,-0.14,-0.002,0,0.093,0,-0.074,0.138,-0.026,-0.021
LTO1 (UniProt Q8WV07),-0.018,0.322,0.058,0.063,-0.008,-0.029,-0.312 (active),0.013,-0.105,0.035,0.071,-0.003,-0.01,-0.288,0.01,0.051,0.03,0.073,-0.016,-0.314 (active)
MICU1 isoform 3 (UniProt Q9BPX6),-0.113,-0.281,0.031,0.026,-0.009,0.008,0.006,-0.01,0.077,-0.369 (active),-0.073,0,0.005,-0.007,-0.054,0.172,0.134,-0.012,0.121,-0.05
MIEF1 (UniProt L0R8F8),-0.028,-0.076,-0.106,0.022,0.017,-0.065,-0.018,-0.019,-0.028,-0.021,-0.068,-0.008,0.009,0.041,0.008,-0.003,0.024,-0.074,0.008,0.015
LDLR (UniProt P01130),-0.135,-0.176,-0.028,0.031,-0.007,0.058,-0.059,0.009,-0.004,0.064,0.113,0.003,-0.04,-0.002,0.003,-0.033,0,-0.065,0.01,0.104
